Source: PubChem BioAssay (Johns Hopkins Ion Channel Center)
Sampled rows, rich in hits. Any-hit rate of the full collection: about 1.6%.
KCNQ2 enhance – potentiators of rat KCNQ2 potassium channel. Potassium voltage-gated channel subfamily KQT member 2 (Rattus norvegicus), O88943. CHO-K1 KCNQ2, FluxOR thallium flux fluorescence; active compounds read high. B-score at 10 µM. actives 0.54% (n = 310,000). AID 2239, 2010;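 active means fluorescence ratio B-score at least 3 SD of library B-scores, with initial fluorescence B-score within 3 of them, cut at about 5.3 in these data; same plate scores as AID 2156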;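 further: B-score of peak minus minimum over baseline fluorescence ratio after K+ and Tl+ stimulus; positive B-score means potentiation of KCNQ2 with more thallium influx and brighter signal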
Target sequence (O88943 whole entry, looked up): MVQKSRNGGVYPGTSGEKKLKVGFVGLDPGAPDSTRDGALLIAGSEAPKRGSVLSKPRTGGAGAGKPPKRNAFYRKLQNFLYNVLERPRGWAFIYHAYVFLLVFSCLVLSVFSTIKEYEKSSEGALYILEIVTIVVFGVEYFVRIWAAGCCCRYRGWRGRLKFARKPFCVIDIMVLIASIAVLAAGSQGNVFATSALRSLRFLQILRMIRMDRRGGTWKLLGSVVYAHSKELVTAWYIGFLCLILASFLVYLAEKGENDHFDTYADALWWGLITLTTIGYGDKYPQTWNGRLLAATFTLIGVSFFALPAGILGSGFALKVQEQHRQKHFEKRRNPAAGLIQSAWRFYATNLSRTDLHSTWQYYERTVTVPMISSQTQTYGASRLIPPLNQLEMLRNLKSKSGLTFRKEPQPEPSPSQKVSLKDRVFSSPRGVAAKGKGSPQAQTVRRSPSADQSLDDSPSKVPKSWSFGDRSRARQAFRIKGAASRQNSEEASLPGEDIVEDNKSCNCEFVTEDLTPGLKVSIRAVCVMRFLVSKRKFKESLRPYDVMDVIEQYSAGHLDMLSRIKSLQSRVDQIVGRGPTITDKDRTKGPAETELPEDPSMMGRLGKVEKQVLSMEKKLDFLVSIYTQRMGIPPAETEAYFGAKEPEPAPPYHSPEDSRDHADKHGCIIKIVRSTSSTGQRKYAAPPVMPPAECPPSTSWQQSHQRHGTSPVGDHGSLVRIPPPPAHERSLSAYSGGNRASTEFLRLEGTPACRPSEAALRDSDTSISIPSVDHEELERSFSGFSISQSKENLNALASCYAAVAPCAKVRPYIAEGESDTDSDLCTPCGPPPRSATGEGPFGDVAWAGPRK
KCNQ2 block – rat KCNQ2 potassium channel inhibitors, primary screen, cell-based, CHO-K1, FluxOR thallium flux, B-score; Potassium voltage-gated channel subfamily KQT member 2 (Rattus norvegicus), O88943; 20 min; active compounds read low; B-score at 10 µM; actives 1.1% (n = 310,000);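 active means fluorescence ratio B-score at most minus 3 library SDs, with starting brightness B-score within 2 library SDs, cut at about -5.5 in these data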
Active calls of the source: *; i = inactive; . = no result given.

SMILES	KCNQ2 enhance	KCNQ2 block
O=C(Cc1cccs1)NNC(=S)NC(=O)c1ccc(F)c(F)c1	.	i
CCn1c(SCc2nc3ccccc3[nH]2)nnc1-c1cnccn1	.	i
COC(=O)Cc1ccc(N(Cc2ccccc2F)S(=O)(=O)c2ccc(Cl)cc2)cc1	-8.2	-8.2*
COc1cc(OC)cc(-c2cc3nc(C)c(CCC(=O)Nc4nc(C)cs4)c(C)n3n2)c1	0.86	i
N#Cc1ccc(-c2cccnc2)nc1SCC(=O)Nc1sc2c(c1C#N)CCC2	.	i
Cc1ccc(S(=O)(=O)NC2c3cccc4cccc(c34)C2Sc2nc(C)cc(C)n2)cc1 (configuration not stated)	-6.4	-6.4*
COc1ccc(Cl)cc1NC(=O)CN(C)C1CCCCC1	.	i
COc1ccc(C(=O)Nc2sc(C)c(-c3ccccc3)c2C#N)cc1OC	-6.4	-6.4*
COc1ccccc1C(=O)NCCSCc1ccccc1Cl	-6.4	-6.4*
Cc1sc(NC(=O)C2CCCCC2C(=O)O)c(C(N)=O)c1-c1ccccc1 (configuration not stated)	1.3	i
O=C(Nc1nc2ccc(Cl)cc2s1)C1CC1	0.82	i
CCN(CC)C(=O)CSc1nc2ccccc2c(=O)n1-c1cccc(OC)c1	.	i
Cc1ccc(C(=O)N2CCC3(CC2)Oc2ccc(Cl)cc2C(=O)C32CC(c3cccnc3)=NO2)s1 (configuration not stated)	.	i
O=C(Nc1ccc2c(c1)OCO2)C1CC(=O)N(c2ccc3c(c2)OCCO3)C1 (configuration not stated)	0.61	i
CN(C)c1cccc(C(=O)OCC(=O)Nc2ccccc2-c2ccccc2)c1	0.47	i
C[C@@H]1CC=C[C@H]2[C@H]1C(=O)N(Cc1ccccc1)[C@H]2c1ccc(-c2ccoc2)cc1F	-6.9	-6.9*
CCC(=O)N1CCN(c2ccccc2NC(=O)c2cccc(C)c2)CC1	.	i
CCO/C(C)=N/n1c2nc3ccccc3nc2c2c(=O)n(CC(C)C)c(C)nc21	-5.6	-5.6*
CCOC(=O)/C(=C/c1ccc(OC(=O)c2ccncc2)cc1)C(C)=O	-5.7	-5.7*
CCc1ccc(-c2cn(-c3nc(C)cc(C)n3)c(=N)o2)cc1	-6.4	-6.4*
Cc1ccc(S(=O)(=O)c2nc(-c3ccccc3)oc2NCCN2CCOCC2)cc1	.	i
Cn1c(O)c(N=Nc2nc(-c3ccccc3)cs2)c2ccccc21	22*	i
COc1ccc(C)cc1NC(=O)C(Sc1nncn1C)c1ccccc1 (configuration not stated)	.	i
O=c1[nH]c(=O)c2nnc(N/N=C\c3ccc(O)cc3)nc2[nH]1	0.15	i
Cc1c(Cc2ccccc2)c(=O)oc2cc(OCC(=O)NCC(O)c3ccccc3)ccc12 (configuration not stated)	0.98	i
SMILES	KCNQ2 enhance	KCNQ2 block
O=C(Nc1ccc2[nH]c(=S)sc2c1)Nc1ccccc1F	40*	i
CC(O)CNc1ccc([N+](=O)[O-])cc1S(=O)(=O)N1CCOCC1 (configuration not stated)	.	i
COc1cc(-c2nnc(NC(=O)c3ccc(S(=O)(=O)N4CCOCC4)cc3)o2)cc(OC)c1OC	5	i
O=C(c1ccccc1)n1ccc(-c2cccs2)n1	8.6*	i
CC(C)(C)C1CCC(=NNC(=O)C(=O)NC2CCCCC2)CC1 (configuration not stated)	1.2	i
COc1ccc(NC(=O)CCCN2C(=O)C3CC=CCC3C2=O)cc1 (configuration not stated)	0.66	i
Cc1ccc(Nc2nc(N)nc(CSc3nc4ccccc4s3)n2)cc1	1.6	i
O=C(NCCNC(=O)c1cc(OCC(F)(F)F)ccc1OCC(F)(F)F)Nc1ccc(OC(F)(F)F)cc1	0.61	i
NS(=O)(=O)c1ccc(CCNCc2ccccc2OCc2ccc(F)cc2)cc1	0.56	i
FC(F)(F)c1cc(C(F)(F)F)c2ccc(N3CCN(c4ccc(Cl)cc4)CC3)nc2n1	1.8	i
Cc1ccc(NC(=O)c2cc(-c3ccc(C)o3)nc3ccccc23)cc1	.	i
COc1ccc2o/c(=N\O)c(C(=O)Nc3ccc(C)cc3)cc2c1	-10	-10*
N#Cc1c(/N=C/c2cccnc2)sc2c1CCCC2	0.23	i
CCN(CC)CC(=O)Nc1c(C)cc(C(C)(C)C)cc1C	.	i
CC(C)OCCCn1c(=O)c2ccccc2n2c(CCC(=O)NC3CCN(Cc4ccccc4)CC3)nnc12	-6	-6*
O=C(O)CSCC(=O)NCc1cccc(C(F)(F)F)c1	0.01	i
CC1=NN(C(=O)c2cc(C)nn2C)C(O)(C(F)(F)F)C1 (configuration not stated)	6*	i
COCCNC(=S)N1C2CCC1CC(NC(=O)NC13CC4CC(CC(C4)C1)C3)C2 (configuration not stated)	0.22	i
CCOc1cc(/C=N/N2C(=O)NC3(CCCCC3)C2=O)cc(Br)c1O	0.26	i
Cc1ccc(Cl)cc1N1CCN(C(=S)NCCc2ccccc2)CC1	-5.8	-5.8*
CC(CC(=O)Nc1ccc2c(c1)OCCO2)c1ccccc1 (configuration not stated)	1.7	i
CC(C)C[C@H](NC(=O)OC(C)(C)C)c1nnc(SCc2ccccc2)o1	-6.9	-6.9*
COc1ccc(Oc2ccc(C(F)(F)F)cc2NC(=O)c2ccc(C)cc2)cc1	-5.6	-5.6*
CCc1ccc(C(=O)COc2ccc(NC(C)=O)cc2)cc1	1	i
COc1ccc([C@H]2[C@H]3C=CC[C@@H](C)[C@@H]3C(=O)N2Cc2ccccc2)cc1Cl	.	i
SMILES	KCNQ2 enhance	KCNQ2 block
CC(=O)Nc1c(F)c(F)c(F)c(F)c1F	0.43	i
COc1ccccc1/C=C/CN1CCCC(CO)(Cc2cccc(Cl)c2)C1 (configuration not stated)	.	i
O=[N+]([O-])c1cccnc1S(=O)(=O)c1ccccc1	.	i
Clc1cccc(N/N=C(\Cc2nc3ccccc3[nH]2)c2ccccc2)c1	-6.3	-6.3*
Cc1ccccc1NC(=O)/C=C/c1ccc([N+](=O)[O-])s1	-5.7	-5.7*
CSc1ncc(C(=O)Nc2cccc(S(N)(=O)=O)c2)n1-c1ccccc1	0.51	i
COC(=O)c1ccccc1NC(=O)c1cc2sccc2n1C	-6.1	-6.1*
COc1ccc(-c2nnn(CC(=O)c3ccc4c(c3)OCCO4)n2)cc1OC	0.5	i
Cc1ccc(OCCCN2C(=O)C(=O)c3cccc(C)c32)cc1	.	i
CC1(c2ccccc2)CC(C)(C)N2C(=O)Cc3cccc1c32 (configuration not stated)	-7.7	-7.7*
CCOC(=O)c1cc2c(ccn2-c2ccc(F)cc2)n1CC(=O)NC(C)(C)C	-6.7	-6.7*
CCOC(=O)CN1C(=O)N[C@@H](c2cccc(C(F)(F)F)c2)[C@H](C(C)=O)[C@H]1C	.	i
COc1ccc(CNC(=O)c2cc3ccccc3o2)cc1OC	0.68	i
C/C=C(/C)C(=O)OC1c2c(ccc3ccc(=O)oc23)OC(C)(C)C1OC(=O)/C(C)=C\C (configuration not stated)	-9.9	-9.9*
CCCCn1c(C(C)NC(=O)CC)nc2ccccc21 (configuration not stated)	0.1	i
CCc1cc(=O)oc2cc(C)cc(O)c12	.	i
O=c1oc(-c2ccccc2F)nc2c1cnn2-c1ccccc1	0.99	i
